Bioassay records deposited in PubChem by The Scripps Research Institute Molecular Screening Center.
Compounds with a hit are over-represented: about 0.9% of the library has one in this group of screens.
SRC3 TRFRET art: flags TR-FRET format artefacts in PPARgamma SRC-3 recruitment agonist screen. TR-FRET artefact counter-screen, PPARgamma/SRC-3 format; hits give high values. TR-FRET ratio at 8 µM. 99,000 tested, 0.39% active. AID 1048
PPARg SRC1 recr: promotes SRC-1 coactivator recruitment by human PPARgamma; P37231; PPARgamma-SRC-1 coactivator recruitment biochemical assay; activation, % at 8 µM; 200,000 tested, 0.41% active; AID 631; in the data active = activation above about 19%
Target sequence (P37231 whole entry, looked up): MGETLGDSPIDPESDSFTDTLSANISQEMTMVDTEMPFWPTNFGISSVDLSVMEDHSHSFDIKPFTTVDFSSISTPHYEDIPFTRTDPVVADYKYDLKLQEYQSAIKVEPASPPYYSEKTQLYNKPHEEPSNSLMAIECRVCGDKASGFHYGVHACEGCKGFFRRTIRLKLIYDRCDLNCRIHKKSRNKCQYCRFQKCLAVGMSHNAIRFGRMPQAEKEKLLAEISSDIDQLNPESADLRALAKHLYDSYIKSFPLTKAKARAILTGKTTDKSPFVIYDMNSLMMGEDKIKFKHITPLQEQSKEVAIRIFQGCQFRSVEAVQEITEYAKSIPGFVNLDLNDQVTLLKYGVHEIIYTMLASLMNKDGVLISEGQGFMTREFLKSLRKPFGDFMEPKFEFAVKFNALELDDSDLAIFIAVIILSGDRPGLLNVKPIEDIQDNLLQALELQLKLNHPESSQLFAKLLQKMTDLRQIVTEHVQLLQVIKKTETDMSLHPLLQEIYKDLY
SRC1 TRFRET art: counter-screen for PPARgamma SRC-1 recruitment agonists: TR-FRET artefact; TR-FRET detection artefact counter-screen, emission ratio; hits give high values; TR-FRET ratio at 8 µM; 99,000 tested, 0.34% active; in the data active = TR-FRET ratio above about 2300
SRC2 TRFRET art: TR-FRET artefact, counter-screen to PPARgamma/SRC-2 agonist assay; TR-FRET ratio at 8 µM; AID 1049; hits give high values; 200,000 tested, 0.4% active
PPARg SRC-3 ag: promotes SRC-3 coactivator recruitment by human PPARgamma; P37231; biochemical PPARgamma/SRC-3 coactivator recruitment assay; activation, % at 8 µM; 200,000 tested, 0.26% active; AID 731; in the data active = activation above about 23%
PPARg SRC2 recr: agonists of SRC-2 recruitment by human PPARgamma. P37231. PPARgamma LBD-SRC-2 recruitment, biochemical. activation, % at 8 µM. 200,000 tested, 0.34% active; in the data active = activation above about 22%
Numbers stand for hits; 0 = inactive; - = no result shown; + = active, no number. Cut-off read from the data, not from the text of the source, unless noted: active = TR-FRET ratio above about 2000; inactive = the rest.

SMILES	SRC3 TRFRET art	PPARg SRC1 recr	SRC1 TRFRET art	SRC2 TRFRET art	PPARg SRC-3 ag	PPARg SRC2 recr
CCOC(=O)CSC(=S)NC(=O)c1ccc(OC)cc1	0	0	2487	1985	0	0
CC(=O)C1=C(O)C(=O)N(CCCn2ccnc2)C1c1ccc(C)cc1 (stereo unspecified)	-	0	-	0	0	0
CCc1n[n+](CC(=O)c2ccccc2)c(N)s1	0	0	0	0	0	0
Cc1cc(OC(C)C(=O)N/N=C/CC(C)c2ccccc2)ccc1Cl (stereo unspecified)	-	0	-	0	0	0
CC(=O)Nc1ccc(S(=O)(=O)NCc2ccc3c(c2)cc(C)n3C)cc1	-	0	-	0	0	0
CC(C)C(=O)NC(=S)Nc1ccc(S(=O)(=O)Nc2nccs2)cc1	0	0	2318	0	0	0
O=C(Nc1ccccn1)c1cc(-c2cccc(Cl)c2)nc2ccccc12	2298	0	2351	0	0	0
COC(=O)c1c(NC(=O)COC(=O)CCc2ccc(S(=O)(=O)N3CCOCC3)cc2)sc2c1CCC2	0	0	0	0	0	0
COc1ccc(OC)c(-c2csc(NC(=O)c3ccc(OCC4CCCO4)cc3)n2)c1 (stereo unspecified)	2496	0	0	0	0	0
CC(C)(C)c1ccccc1NC(=O)c1c(O)c2cccc3c2n(c1=O)CC3	2335	0	0	0	0	0
C/C(=N\Nc1nc2ccccc2s1)c1ccc(Br)s1	0	23	0	0	0	0
CC1(C)Cc2c(C#N)c(SCC(=O)c3ccccc3)nc(N3CCOCC3)c2CO1	-	0	-	3056	0	59.5
CNC(=S)N1N=C(c2ccc(OC)cc2)CC1c1ccc(N(C)C)cc1 (stereo unspecified)	-	0	-	0	0	0
Cc1ccccc1N=Cc1cc2c(cc1O)OC(N)=C(C#N)C2c1ccccc1 (stereo unspecified)	0	0	2419	0	0	0
Cn1ccnc1C1CCCCN1Cc1nc(-c2ccc3c(c2)OCO3)no1 (stereo unspecified)	0	38.5	3563	0	0	0
CC(=O)N1CCN(c2ccc(NC(=O)/C=C/c3ccccc3)cc2)CC1	0	0	0	0	0	24
CC(C)N1C(=O)CCC1C(=O)NCc1ccccc1Cl (stereo unspecified)	0	0	0	0	0	0
N#Cc1c(NC(=O)CSc2nc(N)cc(=O)[nH]2)sc2c1CCCC2	0	0	0	0	0	0
CCOC(=O)c1c(NC(=O)CSc2nnc(CNc3ccc(F)cc3)o2)sc(C(C)=O)c1C	-	0	-	0	34	0
CC(C)c1ccc(OCC(=O)NC(=S)Nc2ccc3c4c(cccc24)CC3)cc1	-	22.5	-	0	0	0
Brc1cc2c(cc1C1Nc3ccccc3C3C=CCC31)OCO2 (stereo unspecified)	0	0	0	0	0	0
CSc1cc(-c2ccc(Cl)cc2)n(Cc2ccccc2)c(=O)c1C#N	-	0	-	0	42.9	0
CSc1nsc(/C=C/Nc2ccc(C(=O)O)cc2)c1C#N	2133	0	2461	2141	0	0
Cn1c(=O)cc(OCCCC(=O)N2CCN(c3ccccc3)CC2)c2ccccc21	-	0	-	0	0	0
CCCCC(CC)c1nnc(NC(=O)c2cccs2)s1 (stereo unspecified)	0	0	0	0	0	22
SMILES	SRC3 TRFRET art	PPARg SRC1 recr	SRC1 TRFRET art	SRC2 TRFRET art	PPARg SRC-3 ag	PPARg SRC2 recr
O=C(Nc1cnccn1)c1cccc(C(F)(F)F)c1	-	0	-	2375	0	65.0
Cc1cc(C)n(CC(O)COc2c(C)cccc2C)n1 (stereo unspecified)	0	0	0	0	0	0
COc1ccc(S(=O)(=O)Nc2nccs2)cc1OC	0	0	0	0	0	0
CC(C)OC(=O)CSc1nc2cc3c(cc2cc1C#N)OCO3	-	54	-	0	0	0
Cc1ccc(S(=O)(=O)CC(=O)c2cc(C)c(O)c(C)c2)cc1	0	0	0	0	0	0
O=C(CSc1ccc2nnc(-c3ccccn3)n2n1)NCc1ccc2c(c1)OCO2	-	0	-	1984	0	28
CCN1CCCC1Cn1cnc2c([nH]c3cccc(Cl)c32)c1=O (stereo unspecified)	-	0	-	0	0	0
Cc1ccc(N(C)C(=O)N2CCN(S(=O)(=O)c3c(C)cc(C)cc3C)CC2)cc1	-	0	-	0	0	0
CCCCCCC1NC(C(=O)O)CS1 (stereo unspecified)	-	0	-	0	0	0
COc1ccc2[nH]cc(CCNS(=O)(=O)Cc3ccccc3)c2c1	0	0	0	0	0	0
N#Cc1c(-c2ccccc2)cc(-c2ccccc2)nc1SCc1nnc(-c2ccccc2)o1	-	86	-	0	0	0
COc1ccc2c(C)cc(SCC(=O)c3ccc4c(c3)OCO4)nc2c1	-	0	-	3035	0	0
COC(=O)c1sc(NC(=S)NC(=O)c2ccccc2F)nc1C	0	0	2321	2016	0	0
O=C(N/N=C/C1CC2CCC1C2)c1c[nH]c2ccccc12 (stereo unspecified)	0	0	0	0	0	0
COc1cccc(-c2csc(N3CCN(C(=S)Nc4ccc(Cl)cc4)CC3)n2)c1	-	0	-	3147	0	0
COc1ccc(N2C(=O)c3ccccc3NC2c2ccc(OC)c(CSc3ccccn3)c2)cc1 (stereo unspecified)	-	0	-	2247	0	0
CSc1nsc(/C=C/Nc2ccc(F)cc2F)c1C#N	0	0	0	0	0	0
O=C(/C(C=Nc1ccc(Br)cc1)=C(/O)c1ccco1)C(F)(F)F	0	0	0	0	0	0
CC(=O)Nc1nc(CCN2C(=O)c3ccccc3C2=O)cs1	0	0	0	0	0	0
O=C1Nc2ccc(Cl)cc2C12Nc1ccccc1-c1nnc(SCc3ccccc3F)nc1O2 (stereo unspecified)	0	0	2406	0	0	0
N#Cc1c(N)nc(SCC(=O)C23CC4CC(CC(C4)C2)C3)c(C#N)c1-c1ccc(Cl)cc1	-	99	-	0	0	0
N#CC(c1ccc(O)cc1)c1ncc(C(F)(F)F)cc1Cl (stereo unspecified)	0	0	0	0	0	0
O=C(c1cc2sccc2n1Cc1ccccc1)N1CCN(c2nc3ccccc3s2)CC1	-	0	-	2570	0	0
Cc1cc(C)c2c(=O)[nH]c(SCC(=O)NCc3ccccc3)nc2n1	-	0	-	0	0	0
Cc1ccc(S(=O)(=O)NCc2ccc3c(c2)cc(C)n3C)cc1	-	0	-	2007	0	0
SMILES	SRC3 TRFRET art	PPARg SRC1 recr	SRC1 TRFRET art	SRC2 TRFRET art	PPARg SRC-3 ag	PPARg SRC2 recr
Cc1ccc(-n2c(N)c(C(=O)N3CCN(C)CC3)sc2=S)cc1	-	0	-	0	30	0
COCC(C)n1c(SCc2cc(=O)n3cc(C)ccc3n2)nc2ccccc2c1=O (stereo unspecified)	0	0	0	0	0	0
Cc1cc(C)c2c(c1)NC(c1cc3c(cc1Br)OCO3)C1CC=CC21 (stereo unspecified)	0	45	3042	0	0	0
CS(=O)(=O)N1N=C(c2cccs2)CC1c1ccc(Cl)o1 (stereo unspecified)	0	0	0	0	0	0
O=C(Nc1ccc(S(=O)(=O)NCc2ccccc2)cc1)c1ccc(Br)o1	-	0	-	0	0	0
O=C(NCCCCCCNC(=O)c1ccc(Br)s1)c1ccc(Br)s1	-	0	-	2455	0	0
